Compound activity: PubChem, National Center for Advancing Translational Sciences (NCATS)
A selection: hits, their analogues and other compounds. The true share with any hit is near 5.5%.
CBFb RUNX1 block = inhibitors of human CBF-beta and RUNX1 interaction | 230,000 tested, under 10 active | Q01196+Q13951 | Potency, µM (doses to about 59.8 µM), for inactives: top-dose activity, negative = inhibition, most hits filed as inhibitors | AID 1477 | AlphaScreen CBFb-His/RUNX1-biotin binding, biochemical; note: % of control where 0% means no effect
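CBF-beta (His) and RUNX1 (biotin), 30 nM each; 20 min preassociation; + compound, 15 min; + beads 50 ng each (Ni, streptavidin), 90 min; RT; AlphaScreen read.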
VP16 counter = inhibits Gal4-VP16 luciferase reporter, ROR gamma counter-screen; Drosophila S2 Gal4-VP16 UAS-luciferase, luminescence, 20 h; Potency, µM (series often up to 53.6 µM), for inactives: top-dose activity, negative = inhibition, actives largely listed as inhibitors; actives 3.5% (n = 310,000); AID 2546;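 note: Gal4-VP16 expression switched on by copper sulfate through the metallothionein promoter; potency is the fitted concentration of half-maximal effect; % is set by controls: 0 for no effect and ±100 for the full control effect; nearly all actives have a fitted effect of over 50% in size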
RORg inh = blocks mouse ROR gamma transcriptional activity. Drosophila S2 Gal4-RORgamma UAS-luciferase reporter, 20 h. Potency, µM (titrated, usually from 53.6 µM), for inactives: at the top dose activity change, negative = inhibition, actives largely listed as inhibitors. actives 5.4% (n = 310,000); note: potency is the fitted concentration of half-maximal effect; % is set by controls: 0 for no effect and ±100 for the full control effect; nearly all actives have a fitted effect of over 60% in size
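Compounds are pin-transferred onto Drosophila Schneider cells expressing a copper-inducible Gal4–ROR gamma transactivation domain fusion. After 1 hr, copper sulfate is added to 700 uM final; luciferase is read 20 hr later.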
MBNL1 CUG block = MBNL1-poly(CUG) RNA binding inhibition. Q9NR56. TR-FRET MBNL1-His/biotin-(CUG)12 binding, 665/545 ratio. Potency, µM (series often up to 57.5 µM), for inactives: at the highest dose activity change, negative = inhibition, usual class: inhibitors. actives 0.036% (n = 280,000); active = well fitted inhibition curve with a large enough effect in the signal ratio, with a control signal flat, not every such curve was filed as active; inconclusive = small, poorly fitted or top-dose-only effect, or effect the other way, or a change in a side signal; inactive = no such curve, though single readings can be large or run the other way; the % refers to the signal ratio; note: potency is the fitted concentration of half-maximal effect; % is set by controls: 0 for no effect and ±100 for the full control effect
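Compound titration spanned 92 nM–58 uM against the MBNL1-His/biotin-(CUG)12 complex. After 60 min at room temperature with 5 nM streptavidin-XL665 and 0.055 ng/ul terbium anti-His, ratiometric 665/545 nm emission (Ex 340 nm) normalized to controls.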
CtBP-E1A blk = blocks the CtBP interaction with E1A; AlphaScreen GST-E1A/His-CtBP binding, 1536-well; active compounds read low; activity change, % (concentration not given with the values); actives 0.49% (n = 340,000); AID 651724; in the data active = activity change below about -65%; inconclusive = mostly about -30% to -63%; note: % is set by controls: 0 for no effect and ±100 for the full control effect
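Protein mix (5X: 125 nM each GST-E1A, His-CtBP) was incubated with pinned compound 2 h at 37 deg C in dark, in 50 mM Tris pH 8.0 buffer with 300 mM NaCl. Glutathione donor and nickel acceptor beads followed; AlphaScreen signal read after 1 h.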
Six1-Eya2 blk = blocks human Six1 binding to Eya2. AlphaScreen GST-Six1/His-Eya2 binding, biochemical; active compounds read low. activity change, % (no concentration beside the values). actives 0.56% (n = 360,000). AID 651725; in the data active = activity change below about -65%; inconclusive = mostly about -30% to -63%; note: % is set by controls: 0 for no effect and ±100 for the full control effect
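GST-Six1 + His-Eya2 (5X stock: 250/500 nM); Tris pH 8.0, 300 mM NaCl, 0.05% BSA, 0.02% Tween 20; GSH donor/Ni acceptor beads; 1 h 37 °C dark; AlphaScreen readout.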
* = called active by the depositor; ? = inconclusive; . = no result shown; [ ] = dose if it differs, or a comment. Unless noted, calls come from the whole dose curve; as a rule, active = well fitted curve in the direction sought with a large enough effect; inconclusive = small, poorly fitted or top-dose-only effect, or another doubt; inactive = no such curve, though single readings can be large; an effect the other way counts as inactive or inconclusive.

SMILES	CBFb RUNX1 block	VP16 counter	RORg inh	MBNL1 CUG block	CtBP-E1A blk	Six1-Eya2 blk
C=CC[C@@H]1C=C[C@@H](O/N=C\C[C@@H]2C=C[C@H](OC(C)=O)[C@H](COC(C)=O)O2)[C@@H](CO)O1	8%[13.1 µM]	4%[10 µM]	18%[10 µM]	.	.	.
COc1ccc(OC)c(/C=N\NC(=O)CC(=O)NCCc2ccccc2)c1	14%	4%	-3%	.	-4	5
CC(C)C(C(=O)NCc1ccccc1)N(C)Cc1ccc(Cl)c(Cl)c1 (stereo unspecified)	.	.	.	.	-5	7
C=CCC[C@H](Cc1ccc(F)cc1)C(=O)OC[C@H](Cc1c[nH]c2ccccc12)NC(=O)[C@@H](CC=C)CC(=O)NCCO	.	.	.	.	-2	-10
COc1cccc(NC(=S)N(CCC(C)C)C2CCN(C(C)=O)CC2)c1	.	-11%	-21%	-1%	.	2
Cc1ccc(C(=O)NC(=S)NNC(=O)c2ccccc2)cc1	.	20µM*	?	4%	.	4
Cc1c(Cl)cn2c(=O)cc(CN(C)Cc3nc4ccccc4c(=O)[nH]3)nc2c1Cl	3%	-11%	18µM*	17%	.	.
CCOc1ccc(NC(=O)c2ccc3c(=O)n(-c4ccc(OC)cc4OC)c(=S)[nH]c3c2)cc1	.	16µM*	?	7%	.	.
CCOC(=O)C1=NOC2(C1)C(=O)Nc1c(Cl)cccc12 (stereo unspecified)	.	.	.	.	-1	0
CCOc1cc(OCC)cc(C(=O)NC(=S)Nc2cccc(C(F)(F)F)c2)c1	1%	0%	5µM*	-9%	4	5
COC(=O)C1=C(C)N(Cc2ccccc2)C(=NCC2CC2)N[C@H]1c1ccc(Br)cc1	.	?	?	-8%	.	.
CCCCNC(=O)C1CCC(CNS(=O)(=O)c2c(C)cc(C)cc2C)CC1 (stereo unspecified)	.	-1%	-5%	-8%	.	10
O=[N+]([O-])c1ccc(Oc2cccc3cccnc23)c([N+](=O)[O-])c1	0%	?	8.9µM*	?	-79*	?
CCOC(=O)N1CCC(NCc2c(C(=O)N(C)Cc3ccccc3)nc3ccccn23)CC1	?	-7%	-2%	-1%	0	5
COc1ccccc1/C=C/C(=O)NC(=S)Nc1ccc(S(=O)(=O)N(C)c2ccccc2)cc1	-3%	5%	13µM*	5%	-3	-5
COCCNc1nnc(SCC(=O)c2c[nH]c3ccccc23)s1	-1%	35µM*	?	.	0	3
Cc1cc(C)cc(-n2c(C)cc(/C=N/NC(=O)c3ccncc3)c2C)c1	-9%	-8%[10 µM]	7.1µM*	8%	-7	-9
Cc1ccc(-c2ocnc2C(=O)Nc2ccccc2NC(=O)c2ccccn2)cc1	.	11µM*	1.6µM*	-1%	-2	-5
CC(C)C1CC(CCNCc2ccc(N(C)C)cc2)(c2ccccc2)CCO1 (stereo unspecified)	-18%	3%	-29%	-5%	?	-65*
Cc1noc2ncnc(Sc3c(Cl)cccc3Cl)c12	4%	16µM*	-111%	6%	-4	9
CC1=C(C(=O)N2CCCC(C(=O)c3cccc4ccccc34)C2)OCCO1 (stereo unspecified)	5%	13µM*	?	17%	.	-1
CCOC(=O)CC(=O)CSc1nc2sc(C)cc2c(=O)n1Cc1ccco1	-7%	22µM*	?	-13%	1	-5
C=C(C)CNC(=S)NNC(=O)CCn1c2cc(Cl)ccc2c2ccc(Cl)cc21	0%	8.9µM*	5µM*	.	-3	-2
O=C(c1cc(COc2c(F)cccc2F)on1)N(Cc1ccccc1)CC1CC1	.	18%	?	1%	46	30
COc1ccc(-c2nn(Cc3ccccc3)cc2C(=O)N2CCN(c3ncccn3)CC2)cc1	.	.	.	.	.	-3
SMILES	CBFb RUNX1 block	VP16 counter	RORg inh	MBNL1 CUG block	CtBP-E1A blk	Six1-Eya2 blk
CC(=O)c1ccc(N2CCN(C(=O)c3cc(-c4ccncc4)nc4ccc(Cl)cc34)CC2)cc1	.	-18%	-5%	9%	0	9
CCOC(=O)Cc1csc(N/N=C\c2ccc(N(C)C)cc2)n1	.	-3%	?	13%	-4	-25
CCCCNC(=S)NNC(=O)c1ccco1	3%	?	13µM*	-4%	-13	3
CC(C)CN(C(=O)CCNC(=O)c1ccc(Cl)cc1)C1CCS(=O)(=O)C1 (stereo unspecified)	.	.	.	.	2	-1
O=C(c1nc2ccccn2c1CNCCCn1nnc2ccccc21)N1CCOCC1	1%	-4%	-2%	2%	.	-1
CN1CCN(c2ncnc3ccc(-c4ccccc4Cl)cc23)CC1	.	?	33%	.	.	.
CCOC(=O)c1nnsc1-c1ccc(-c2snnc2C(=O)OCC)cc1	7%	-2%	6%	?	.	4
Fc1ccc(-n2c(-c3ccc4ccccc4n3)n[nH]c2=S)cc1Cl	-6%	-10%	?	2%	-1	-2
Cc1cc(C)n2nc(C(=O)NCC(=O)Nc3ccc(F)c(F)c3)nc2n1	.	.	.	.	10	3
Cc1nc(N)sc1C(=O)N/N=C/c1c[nH]c2ccccc12	1%	1%	31%	?	3	-25
O=C(Nc1nc2ccccc2n1CCN1CCOCC1)c1ccc(Cn2cc([N+](=O)[O-])cn2)o1	.	?	11µM*	16%	-5	1
Cc1nc2ccccc2c(=O)n1/N=C/c1cc(Br)ccc1O	.	?	13µM*	3%	-65*	?
COc1ccc(-c2cn3cc(C)ccc3n2)cc1Br	-6%	7.1µM*	?	23%	-23	-4
Cc1noc(C)c1CSc1ncnc2sc3c(c12)CCCCC3	0%	?	7.9µM*	7%	3	-2
Cc1cc(Br)cnc1NC(=S)Nc1ccc(F)cc1F	-2%	?	6.3µM*	-1%	0	10
